Hits are enriched below; roughly 9.4% of the tested compounds scored in any of these assays.
Rab9 prom act: activators of Rab9 promoter | Huh7 Rab9 promoter-luciferase reporter, luminescence, 24 h | Potency, µM (titrated, usually from 9.22 µM), for the others: at the top dose activation, negative = inhibition, most hits filed as activators | hit rate 2.8% among 320,000; further: % of control where 0% means no effect; nearly all actives have a fitted effect of over 60% in size
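Huh7 cells stably carrying a Rab9 promoter-luciferase reporter, 1500 cells per well in OP-MEM I with 10% FBS, treated with compound 24 hours at 37C. Luciferase activity read by luminescence after 10 minutes with Amplite reagent.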
FLuc modulator: inhibits or activates purified firefly luciferase, miR-21 counter-screen. hit rate 6.9% among 360,000. AID 588342. Potency, µM (titrated, usually from 57.5 µM), without a hit: at the top dose activity change, negative = inhibition, actives largely listed as inhibitors. P08659. purified FLuc, Km substrates, luminescence inhibition;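 further: plate controls were vehicle for no effect and reference inhibitor for full effect; nearly all actives have a fitted effect of over 55% in size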
Target sequence (P08659 whole entry, looked up): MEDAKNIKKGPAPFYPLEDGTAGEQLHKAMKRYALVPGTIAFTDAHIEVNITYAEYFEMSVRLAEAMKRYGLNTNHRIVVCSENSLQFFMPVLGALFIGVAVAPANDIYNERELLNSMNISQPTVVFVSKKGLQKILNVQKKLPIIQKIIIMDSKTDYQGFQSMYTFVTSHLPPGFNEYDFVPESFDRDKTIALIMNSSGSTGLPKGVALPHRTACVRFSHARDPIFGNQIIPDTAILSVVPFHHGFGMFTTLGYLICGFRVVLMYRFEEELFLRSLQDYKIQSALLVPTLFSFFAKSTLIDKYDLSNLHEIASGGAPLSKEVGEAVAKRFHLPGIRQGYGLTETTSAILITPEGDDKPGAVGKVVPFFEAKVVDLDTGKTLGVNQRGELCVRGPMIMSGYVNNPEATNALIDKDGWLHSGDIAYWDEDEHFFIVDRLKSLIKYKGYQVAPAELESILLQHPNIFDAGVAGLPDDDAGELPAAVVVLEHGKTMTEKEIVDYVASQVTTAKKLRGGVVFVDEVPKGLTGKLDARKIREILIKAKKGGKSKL
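Purified P. pyralis luciferase, 10 nM final, with Km-level 10 uM D-luciferin and 10 uM ATP in 50 mM Tris acetate pH 7.5, 10 mM Mg acetate, 0.01% Tween-20, 0.05% BSA; 6-point qHTS titration about 60 µM downward; luminescence read.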
ELG1 genotox: genotoxicity induction in ELG1-luciferase HEK293T cells; HEK293T ELG1-luciferase reporter, luminescence, 16 h; hit rate 1.3% among 330,000; Potency, µM (titrated, usually from 46 µM), for inactives: at the highest dose activity change, positive = activation, actives largely listed as activators; further: % of control where 0% means no effect; nearly all actives have a fitted effect of over 60% in size
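Cells (2,000/well) expressing the ELG1-luciferase fusion are dosed by pin tool and kept 16 hr at 37 °C, 5% CO2. Signal comes from ONE-Glo luciferase reagent after 30 min at room temperature.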
SMN2 splice up: increases expression of the SMN2 splice variant; HEK293 SMN2-luciferase splicing reporter, luminescence, 30-36 h; Potency, µM (top dose mostly 46.1 µM), inactives show at the top dose activity change, positive = activation, most hits filed as activators; hit rate 2.8% among 210,000; AID 1458; further: % of control where 0% means no effect; nearly all actives have a fitted effect of over 55% in size
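HEK293 cells carry an SMN2 […]–luciferase reporter in which exon 7 inclusion puts luciferase in frame. Cells were plated 10-12 h before compound addition, then incubated 30-36 h at 37C. ONE-Glo luminescence was read; sodium butyrate at 4.5 mM final served as control.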
NPC1 prom act: NPC1 promoter activation; Huh7 NPC1 promoter luciferase reporter, 24 h; Potency, µM (series often up to 9.22 µM), for the others: at the top dose activation, usual class: activators; hit rate 2.4% among 320,000; further: % of control where 0% means no effect; nearly all actives have a fitted effect of over 60% in size
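Huh7 cells stably carrying NPC1 promoter–luciferase, plated in Opti-MEM with 10% FBS for 2 h, were exposed to compound in DMSO for 24 h at 37 °C; luciferase reagent was added for 10 min and luminescence read.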
ELG1 DNA repair: ELG1-dependent DNA repair inhibition. HEK293T ELG1-luciferase reporter, luminescence, 16 h; DNA damage induced by 5-fluorouridine. Potency, µM (top dose mostly 46.1 µM), for the others: at the top dose activity change, negative = inhibition, usual class: inhibitors. hit rate 2.3% among 330,000. AID 504467; further: on the % scale 0 is the no-effect control and ±100 the full control effect; nearly all actives have a fitted effect of over 55% in size
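Reporter activity after DNA damage by 5-fluorouridine is monitored. Compound-treated cells incubate 16 hr at 37 °C, then ONE-Glo is added for 30 min before luminescence reading.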
The depositor's hits bear a star; u = inconclusive; x = no result given; [ ] = another dose, or the depositor's remark. The call rests on the fitted dose curve; in most records, active means well fitted curve in the direction sought with a large enough effect; inconclusive means small, poorly fitted or top-dose-only effect, or another doubt; inactive means no such curve, though single readings can be large; an effect the other way counts as inactive or inconclusive. Potency means the concentration at half of the fitted maximal effect.

SMILES	Rab9 prom act	FLuc modulator	ELG1 genotox	SMN2 splice up	NPC1 prom act	ELG1 DNA repair
CC(=O)Nc1sc(N/N=C/c2ccc(N(C)C)cc2)nc1-c1ccc(C)cc1	24%	6.7µM*	u	x	24%	u
Cc1ccc(-n2nc3c(N4CCC(C(=O)N5CCCCC5)CC4)nnc(C)c3c2C)cc1	x	-8%	x	x	x	x
COc1ccc(C(=O)OCc2cc(=O)n3c(C)csc3n2)cc1F	2.2µM*	u	u	x	4µM*	u
O=C(Nc1ccc(NC(=O)c2ccccc2F)cc1)c1cccs1	3.5µM*	-15%	u	x	u	u
CC(=O)Nc1ccc2c(c1)nc1n2CCOC1	-4%	6%	1%	-18%	2%	0%
Cc1csc(NC(=O)c2sccc2C)n1	0.89µM*	11µM*	u	x	1.8µM*	u
COc1cc(Cl)nn(-c2ccccc2)c1=O	-3%	-2%	0%	-25%	2%	9%
COc1ccc(OC)c2[nH]c(=O)c(CCNC(=O)c3cc4ccccc4o3)cc12	-9%	2%	-15%	-19%	0%	18µM*
Clc1ccc(COn2nnc3ccccc32)c(Cl)c1	x	3.8µM*	x	u	x	x
COc1ccc(C(=O)c2cn(Cc3ccccc3F)c3cc4c(cc3c2=O)OCCO4)cc1OC	x	-11%	x	0%	x	x
O=C(NCCOCCn1c(=O)oc2ccccc21)Nc1ccc(Cl)cc1	x	-1%	x	1%	x	x
CCOc1ccc(-n2nc3ccc(NC(=O)COc4ccc(OC)cc4)cc3n2)cc1	x	-14%	x	13%	x	x
O=C(/C=C/c1ccccc1F)c1cccc([N+](=O)[O-])c1	-4%	12µM*	u	-3%	-2%	u
O=C(CSCc1cccc(F)c1)NCc1ccccc1	u	u	u	15%	19%	u
COc1ccccc1NC(=O)CSc1nnc(-c2nonc2NC(C)=O)n1-c1ccccc1	x	-1%	x	x	x	x
Cc1csc(NC(=O)c2ccccc2C(=O)O)n1	-4%	0%	-3%	-3%	-5%	1%
C[N+](C)(C)C(C1=CCCC1=O)c1ccccc1 (stereo not given)	x	x	x	-1%[9.22 µM]	x	x
Nc1c(C(=O)c2ccccc2)sc2nsc(SCCN3CCCC3)c12	23%	24µM*	8%	x	-4%	u
Fc1ccc(-n2ncc3c(SCc4cccnc4)ncnc32)cc1	u	6.7µM*	23µM*	-32%	25%	u
CCCS(=O)(=O)NCc1cn2c(C)csc2n1	u	u	12µM*	11µM*	u	u
CN(C)c1ccc(CNC(=O)C2CCCN(S(=O)(=O)c3ccc4c(c3)CCCC(=O)N4)C2)cc1 (stereo not given)	x	-8%	x	x	x	x
Nc1c(-c2ccccc2)cnc2ncnn12	-7%	1%	2%	-2%	0%	12%
Cc1nnc(NC(=O)Oc2ccccc2)s1	-1%	0%	2%	6%	2%	10%
Cc1ccc(/C=N/c2sc3c(c2C#N)CCCCC3)o1	4µM*	0.17µM*	1.5µM*	-32%	4.5µM*	u
CCCC1O[C@@H]2C[C@H]3[C@@H]4CCC5=CC(=O)C=C[C@]5(C)C4[C@@H](O)C[C@]3(C)[C@]2(C(=O)CO)O1 (stereo not given in full)	x	x	x	-7%	x	x
SMILES	Rab9 prom act	FLuc modulator	ELG1 genotox	SMN2 splice up	NPC1 prom act	ELG1 DNA repair
CCCC(=O)N1CCN(c2ccc(NC(=O)c3ccc([N+](=O)[O-])o3)cc2)CC1	2%	2%	0%	-36%	-6%	u
COC(=O)c1ccc(COc2cc(O)c3c(c2)OC(C)(C)CC3=O)cc1	u	15µM*	0%	-50%	20%	-12%
C(=N\Nc1nc2ccccc2[nH]1)/c1cccs1	4µM*	3.8µM*	u	x	3.2µM*	u
O=C(COc1ccc(Cl)cc1)Nc1ncccn1	16%	19µM*	21µM*	8%	13%	u
O=c1cc(-c2ccc3c(c2)OCCO3)oc2ccc(Cl)cc12	0.45µM*	0.38µM*	2.9µM*	2.5µM*	0.63µM*	u
Cc1cc(Cc2cc(C)cc(C(C)(C)C)c2O)c(O)c(Cc2cc(C)cc(C(C)(C)C)c2O)c1	x	x	x	-61%[9.22 µM]	x	x
COc1cccc(C(=O)Oc2c(CN3CCOCC3)cc(Cl)c3cccnc23)c1	-36%	4%	-21%	-25%	-5%	18µM*
CCN(CC)c1ccc(/C=N/NC(=O)CC(C)C)cc1	19%	u	10%	x	11%	27%
Cc1cc(C)c(S(=O)(=O)Nc2ccc(-c3ccc(N4CCCCCC4)nn3)cc2)cc1C	x	-18%	x	x	x	x
CCCCN(CC)C(=O)CSc1nc2n[nH]c(C)c2c(=N)n1-c1ccc(CC)cc1	x	-14%	x	x	x	x
CC(=O)Nc1ccccc1-c1nc2ccccc2n(Cc2cccc(Br)c2)c1=O	x	0%	x	x	x	x
COc1cccc(C2=CC(c3cccs3)n3nnnc3N2)c1 (stereo not given)	-5%	3%	16µM*	14%	-21%	1%
O=C(CSc1n[nH]c(=O)n1C1CC1)c1ccc2c(c1)OCCO2	u	13µM*	15%	x	u	28%
CCCCn1c(NCc2ccc(N(C)C)cc2)nc2ccccc21	9%	u	-3%	-12%	3%	-25%
Cc1nc(NC(=O)/C=C/c2ccc(F)cc2)sc1C(=O)N(C)C	-5%	17µM*	7%	27%	0%	u
CCCOc1ccc(C(=O)Nc2ccc(Cl)c(-c3nc4ncccc4o3)c2)cc1	x	u	x	-3%	x	x
COc1cccc(C(=O)NCCSc2ccc(C)cc2)c1	-1%	-10%	1%	-23%	-13%	4%
Cc1cccc(-c2nc(=S)c3c(o2)CCCC3)c1	1.4µM*	3.4µM*	u	11µM*	1.4µM*	u
CCOc1ccc(-c2cc(CCCC(=O)NCc3cccnc3)no2)cc1	u	11µM*	u	13%	u	u
CCOC(=O)c1ccc(NC(=O)CCc2nc(-c3ccc(C)cc3)no2)cc1	8%	1%	23µM*	-101%	-2%	15%
COc1ccc(NC(=O)C2(c3cccs3)CCOCC2)cc1Cl	x	1%	x	x	x	x
COc1ccc(NC(=O)Cn2c(=O)oc3cc(S(=O)(=O)N4CCCC4)ccc32)cc1OC	x	-3%	x	-6%	x	x
CC(=O)Nc1ccc(/C=C2\Sc3ccccc3C2=O)cc1	13%	0.38µM*	u	x	-6%	18%

Assay outcomes: PubChem, National Center for Advancing Translational Sciences (NCATS)
